Source: the supplement of paper PMC12669032
Values without a mark were called inactive.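 The calls were made as follows: active = AUC reduced over 20% with Padj below 0.05 in at least 2 of 3 replicates; inactive = otherwise.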

Assays:
Assay in all cases: growth AUC relative to DMSO control (median of replicates) (fraction); higher = more growth (less inhibition), active = hit call of the paper
Conditions in all cases: 20 µM; 24 h
Coprococcus comes = test system: Coprococcus comes
In short: (§1)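 Gut bacterial monocultures in mGAM were treated with 20 µM compound (1% DMSO) and grown anaerobically at 37 °C in round-bottom 96-well plates from OD600 0.05. OD600 was read hourly for 24 h, with the minimum OD set to 0. Area under the growth curve was normalised to the plate median of solvent-only wells, or to row and column medians on the industrial chemical plate. Each value is the median of three biological replicates, each grown on a separate day.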

Escherichia coli ED1a = test system: Escherichia coli ED1a
In short: as §1

Escherichia coli IAI1 = test system: Escherichia coli IAI1
In short: as §1

Eubacterium rectale = test system: Eubacterium rectale
In short: as §1

[1] = test system: Fusobacterium nucleatum subsp. animalis
In short: as §1

Lactobacillus gasseri = test system: Lactobacillus gasseri
In short: as §1

Lactobacillus paracasei = test system: Lactobacillus paracasei
In short: as §1

Odoribacter splanchnicus = test system: Odoribacter splanchnicus
In short: as §1

[2] = test system: Parabacteroides distasonis
In short: as §1

Parabacteroides merdae = test system: Parabacteroides merdae
In short: as §1

Roseburia intestinalis = test system: Roseburia intestinalis
In short: as §1

Streptococcus salivarius = test system: Streptococcus salivarius
In short: as §1

SMILES: CCCCOC(=O)COc1ccc(Cl)cc1Cl
- growth AUC (Coprococcus comes): 0.991
- growth AUC (Escherichia coli ED1a): 0.981
- growth AUC (Escherichia coli IAI1): 1.03
- growth AUC (Eubacterium rectale): 0.979
- growth AUC [1]: 1.08
- growth AUC (Lactobacillus gasseri): 1.06
- growth AUC (Lactobacillus paracasei): 0.839
- growth AUC (Odoribacter splanchnicus): 0.946
- growth AUC [2]: 0.994
- growth AUC (Parabacteroides merdae): 0.979
- growth AUC (Roseburia intestinalis): 1.04
- growth AUC (Streptococcus salivarius): 1.01

SMILES: O=C(O)COc1ccc(Cl)c2cccnc12
- growth AUC (Coprococcus comes): 0.997
- growth AUC (Escherichia coli ED1a): 1.05
- growth AUC (Escherichia coli IAI1): 1.04
- growth AUC (Eubacterium rectale): 1.02
- growth AUC [1]: 1.11
- growth AUC (Lactobacillus gasseri): 1.07
- growth AUC (Lactobacillus paracasei): 1.01
- growth AUC (Odoribacter splanchnicus): 1.01
- growth AUC [2]: 1
- growth AUC (Parabacteroides merdae): 1
- growth AUC (Roseburia intestinalis): 0.963
- growth AUC (Streptococcus salivarius): 1.05

SMILES: CCOC(N)=O
- growth AUC (Coprococcus comes): 1.03
- growth AUC (Escherichia coli ED1a): 1.01
- growth AUC (Escherichia coli IAI1): 1.03
- growth AUC (Eubacterium rectale): 1
- growth AUC [1]: 1.04
- growth AUC (Lactobacillus gasseri): 1.02
- growth AUC (Lactobacillus paracasei): 1.02
- growth AUC (Odoribacter splanchnicus): 0.955
- growth AUC [2]: 1.1
- growth AUC (Parabacteroides merdae): 1.03
- growth AUC (Roseburia intestinalis): 1.05
- growth AUC (Streptococcus salivarius): 1.01

SMILES: CCCN(CCOc1c(Cl)cc(Cl)cc1Cl)C(=O)NC=O
- growth AUC (Coprococcus comes): 0.965
- growth AUC (Escherichia coli ED1a): 1.04
- growth AUC (Escherichia coli IAI1): 0.993
- growth AUC (Eubacterium rectale): 1.02
- growth AUC [1]: 1.01
- growth AUC (Lactobacillus gasseri): 1.09
- growth AUC (Lactobacillus paracasei): 0.9
- growth AUC (Odoribacter splanchnicus): 0.956
- growth AUC [2]: 0.925
- growth AUC (Parabacteroides merdae): 0.991
- growth AUC (Roseburia intestinalis): 0.979
- growth AUC (Streptococcus salivarius): 0.993

SMILES: CCN(CC)C(=O)c1cccc(C)c1
- growth AUC (Coprococcus comes): 0.974
- growth AUC (Escherichia coli ED1a): 1
- growth AUC (Escherichia coli IAI1): 1.01
- growth AUC (Eubacterium rectale): 1.06
- growth AUC [1]: 1.04
- growth AUC (Lactobacillus gasseri): 0.966
- growth AUC (Lactobacillus paracasei): 0.977
- growth AUC (Odoribacter splanchnicus): 1.13
- growth AUC [2]: 1.01
- growth AUC (Parabacteroides merdae): 1.04
- growth AUC (Roseburia intestinalis): 0.967
- growth AUC (Streptococcus salivarius): 0.96

SMILES: COC1CCC2(CC1)NC(=O)C(c1cc(C)ccc1C)=C2O (stereo not given)
- growth AUC (Coprococcus comes): 1.02
- growth AUC (Escherichia coli ED1a): 1.03
- growth AUC (Escherichia coli IAI1): 1.02
- growth AUC (Eubacterium rectale): 1.13
- growth AUC [1]: 1.13
- growth AUC (Lactobacillus gasseri): 0.95
- growth AUC (Lactobacillus paracasei): 1.05
- growth AUC (Odoribacter splanchnicus): 1.05
- growth AUC [2]: 1.01
- growth AUC (Parabacteroides merdae): 1.08
- growth AUC (Roseburia intestinalis): 0.986
- growth AUC (Streptococcus salivarius): 1.03

SMILES: CCCOC(=O)c1ccc(C(=O)OCCC)nc1
- growth AUC (Coprococcus comes): 1.05
- growth AUC (Escherichia coli ED1a): 1
- growth AUC (Escherichia coli IAI1): 1
- growth AUC (Eubacterium rectale): 1.03
- growth AUC [1]: 0.944
- growth AUC (Lactobacillus gasseri): 0.966
- growth AUC (Lactobacillus paracasei): 0.861
- growth AUC (Odoribacter splanchnicus): 1.07
- growth AUC [2]: 1
- growth AUC (Parabacteroides merdae): 0.986
- growth AUC (Roseburia intestinalis): 0.977
- growth AUC (Streptococcus salivarius): 0.996

SMILES: O=[N+]([O-])c1ccc(Oc2c(Cl)cc(Cl)cc2Cl)cc1
- growth AUC (Coprococcus comes): 0.95
- growth AUC (Escherichia coli ED1a): 1.01
- growth AUC (Escherichia coli IAI1): 1.03
- growth AUC (Eubacterium rectale): 1.02
- growth AUC [1]: 1.05
- growth AUC (Lactobacillus gasseri): 0.874
- growth AUC (Lactobacillus paracasei): 1.05
- growth AUC (Odoribacter splanchnicus): 1.03
- growth AUC [2]: 0.623 (active)
- growth AUC (Parabacteroides merdae): 0.899
- growth AUC (Roseburia intestinalis): 1.02
- growth AUC (Streptococcus salivarius): 1.03

SMILES: CC(C)(C)C(O)/C(=C\c1ccc(Cl)cc1)n1cncn1 (stereo not given)
- growth AUC (Coprococcus comes): 1.03
- growth AUC (Escherichia coli ED1a): 0.988
- growth AUC (Escherichia coli IAI1): 1.03
- growth AUC (Eubacterium rectale): 0.978
- growth AUC [1]: 0.987
- growth AUC (Lactobacillus gasseri): 0.943
- growth AUC (Lactobacillus paracasei): 1.05
- growth AUC (Odoribacter splanchnicus): 0.976
- growth AUC [2]: 0.959
- growth AUC (Parabacteroides merdae): 0.948
- growth AUC (Roseburia intestinalis): 0.973
- growth AUC (Streptococcus salivarius): 0.955

SMILES: C[C@@]1(c2ccccc2)NC(=O)N(Nc2ccccc2)C1=O
- growth AUC (Coprococcus comes): 1.03
- growth AUC (Escherichia coli ED1a): 1.02
- growth AUC (Escherichia coli IAI1): 1.01
- growth AUC (Eubacterium rectale): 0.948
- growth AUC [1]: 1
- growth AUC (Lactobacillus gasseri): 1.05
- growth AUC (Lactobacillus paracasei): 0.955
- growth AUC (Odoribacter splanchnicus): 0.993
- growth AUC [2]: 1.02
- growth AUC (Parabacteroides merdae): 0.996
- growth AUC (Roseburia intestinalis): 0.958
- growth AUC (Streptococcus salivarius): 1.02

SMILES: COC1CCC2(CC1)NC(=O)C(c1cc(C)ccc1C)=C2OC1OC(CO)C(O)C(O)C1O (stereo not given)
- growth AUC (Coprococcus comes): 1.03
- growth AUC (Escherichia coli ED1a): 1.03
- growth AUC (Escherichia coli IAI1): 1.03
- growth AUC (Eubacterium rectale): 1.1
- growth AUC [1]: 1.17
- growth AUC (Lactobacillus gasseri): 0.948
- growth AUC (Lactobacillus paracasei): 1.01
- growth AUC (Odoribacter splanchnicus): 0.994
- growth AUC [2]: 1.01
- growth AUC (Parabacteroides merdae): 1.05
- growth AUC (Roseburia intestinalis): 1
- growth AUC (Streptococcus salivarius): 1.01

SMILES: CC(C)c1ccccc1
- growth AUC (Coprococcus comes): 0.983
- growth AUC (Escherichia coli ED1a): 0.987
- growth AUC (Escherichia coli IAI1): 0.999
- growth AUC (Eubacterium rectale): 0.968
- growth AUC [1]: 0.92
- growth AUC (Lactobacillus gasseri): 1.17
- growth AUC (Lactobacillus paracasei): 0.996
- growth AUC (Odoribacter splanchnicus): 0.999
- growth AUC [2]: 1.04
- growth AUC (Parabacteroides merdae): 1.02
- growth AUC (Roseburia intestinalis): 0.991
- growth AUC (Streptococcus salivarius): 0.968

SMILES: COCC(=O)N(c1c(C)cccc1C(=O)O)C(C)C(=O)O (stereo not given)
- growth AUC (Coprococcus comes): 1.01
- growth AUC (Escherichia coli ED1a): 0.986
- growth AUC (Escherichia coli IAI1): 0.978
- growth AUC (Eubacterium rectale): 0.949
- growth AUC [1]: 0.879
- growth AUC (Lactobacillus gasseri): 1.07
- growth AUC (Lactobacillus paracasei): 0.734
- growth AUC (Odoribacter splanchnicus): 1.1
- growth AUC [2]: 1.01
- growth AUC (Parabacteroides merdae): 0.989
- growth AUC (Roseburia intestinalis): 1.02
- growth AUC (Streptococcus salivarius): 0.982

SMILES: CCSc1nc(NC(C)C)nc(NC(C)C)n1
- growth AUC (Coprococcus comes): 0.984
- growth AUC (Escherichia coli ED1a): 1.01
- growth AUC (Escherichia coli IAI1): 0.982
- growth AUC (Eubacterium rectale): 0.787
- growth AUC [1]: 0.91
- growth AUC (Lactobacillus gasseri): 1.03
- growth AUC (Lactobacillus paracasei): 0.896
- growth AUC (Odoribacter splanchnicus): 0.968
- growth AUC [2]: 1
- growth AUC (Parabacteroides merdae): 0.91
- growth AUC (Roseburia intestinalis): 0.96
- growth AUC (Streptococcus salivarius): 0.999

SMILES: Cc1[nH]n(C)c(=O)c1C(=O)c1ccc(C(F)(F)F)cc1S(C)(=O)=O
- growth AUC (Coprococcus comes): 0.991
- growth AUC (Escherichia coli ED1a): 1.01
- growth AUC (Escherichia coli IAI1): 1.08
- growth AUC (Eubacterium rectale): 0.972
- growth AUC [1]: 1.01
- growth AUC (Lactobacillus gasseri): 1.02
- growth AUC (Lactobacillus paracasei): 1.03
- growth AUC (Odoribacter splanchnicus): 1.02
- growth AUC [2]: 1.04
- growth AUC (Parabacteroides merdae): 0.974
- growth AUC (Roseburia intestinalis): 1.01
- growth AUC (Streptococcus salivarius): 1.03

SMILES: COc1cccc(N(C)C(=S)Oc2cccc(C(C)(C)C)c2)n1
- growth AUC (Coprococcus comes): 0.954
- growth AUC (Escherichia coli ED1a): 0.997
- growth AUC (Escherichia coli IAI1): 0.982
- growth AUC (Eubacterium rectale): 0.896
- growth AUC [1]: 0.971
- growth AUC (Lactobacillus gasseri): 1.06
- growth AUC (Lactobacillus paracasei): 0.707
- growth AUC (Odoribacter splanchnicus): 1.11
- growth AUC [2]: 0.951
- growth AUC (Parabacteroides merdae): 0.933
- growth AUC (Roseburia intestinalis): 0.984
- growth AUC (Streptococcus salivarius): 0.967

SMILES: COC(=O)c1csc(C)c1S(=O)(=O)NC(=O)n1nc(OC)n(C)c1=O
- growth AUC (Coprococcus comes): 1.01
- growth AUC (Escherichia coli ED1a): 1
- growth AUC (Escherichia coli IAI1): 0.971
- growth AUC (Eubacterium rectale): 1.11
- growth AUC [1]: 0.942
- growth AUC (Lactobacillus gasseri): 0.805
- growth AUC (Lactobacillus paracasei): 0.993
- growth AUC (Odoribacter splanchnicus): 0.982
- growth AUC [2]: 0.801
- growth AUC (Parabacteroides merdae): 0.99
- growth AUC (Roseburia intestinalis): 0.974
- growth AUC (Streptococcus salivarius): 0.931

SMILES: CO/N=C(/C(=O)O)c1ccccc1CO/N=C(\C)c1cccc(C(F)(F)F)c1
- growth AUC (Coprococcus comes): 0.977
- growth AUC (Escherichia coli ED1a): 0.986
- growth AUC (Escherichia coli IAI1): 0.979
- growth AUC (Eubacterium rectale): 1.07
- growth AUC [1]: 1.04
- growth AUC (Lactobacillus gasseri): 0.948
- growth AUC (Lactobacillus paracasei): 1.02
- growth AUC (Odoribacter splanchnicus): 0.775
- growth AUC [2]: 0.985
- growth AUC (Parabacteroides merdae): 0.99
- growth AUC (Roseburia intestinalis): 1.01
- growth AUC (Streptococcus salivarius): 0.915

SMILES: O=S(=O)(Cc1ccc(Cl)cc1)c1ccc(Cl)cc1
- growth AUC (Coprococcus comes): 0.978
- growth AUC (Escherichia coli ED1a): 0.97
- growth AUC (Escherichia coli IAI1): 1.02
- growth AUC (Eubacterium rectale): 1.02
- growth AUC [1]: 0.977
- growth AUC (Lactobacillus gasseri): 1.04
- growth AUC (Lactobacillus paracasei): 1.03
- growth AUC (Odoribacter splanchnicus): 0.995
- growth AUC [2]: 1
- growth AUC (Parabacteroides merdae): 0.98
- growth AUC (Roseburia intestinalis): 1.05
- growth AUC (Streptococcus salivarius): 1.06

SMILES: COc1cc(OC)nc(NC(=O)NS(=O)(=O)Nc2ccccc2C(=O)N(C)C)n1
- growth AUC (Coprococcus comes): 0.994
- growth AUC (Escherichia coli ED1a): 0.981
- growth AUC (Escherichia coli IAI1): 0.992
- growth AUC (Eubacterium rectale): 0.972
- growth AUC [1]: 0.94
- growth AUC (Lactobacillus gasseri): 1.03
- growth AUC (Lactobacillus paracasei): 0.939
- growth AUC (Odoribacter splanchnicus): 0.997
- growth AUC [2]: 1.03
- growth AUC (Parabacteroides merdae): 1.02
- growth AUC (Roseburia intestinalis): 0.981
- growth AUC (Streptococcus salivarius): 0.99
